Measurements from PubChem BioAssay (NCATS).

Experiment: qHTS profiling of the MIPE4 collection as inhibitors of Plasmodium falciparum (DD2) proliferation (AID 743345)
Settings: P. falciparum Dd2 in erythrocytes, SYBR Green DNA, 72 h; at 28.5 µM (top of the series) unless noted
Description: Plasmodium falciparum is a virulent malarial parasite that kills 1-2 million people worldwide each year. Transmitted by mosquitoes, the sporozoite form of the parasite enters the blood stream to infect hepatocytes, where they become merozoites that infect red blood cells (erythrocytes). Within erythrocytes, merozoites begin a […] cycle of growth and division, after which the parasite is released to infect new red blood cells. Gametocytes, which form within erythrocytes as well, circulate in the bloodstream and are ingested by the mosquito, thereby completing the life cycle. To profile malarial isolates for differential chemical responses and to identify inhibitors of malarial growth, an assay that measures P. falciparum growth and replication within erythrocytes was employed. This assay uses a DNA binding fluorescent dye (SYBR Green) to detect parasite DNA following cell lysis. Because mature erythrocytes lack DNA, only Plasmodium-derived DNA is detected.
The SYBR Green viability assay was adapted from a method described previously (Plouffe et al., 2008). For screening 3 ul culture medium was dispensed into 1536 well black clear bottom plates (Aurora Biotechnologies) using a Multidrop Combi (Thermo Fisher Scientific Inc.), 23 nL compounds in DMSO were added by a pin tool (Kalypsys), and 5 ul of erythrocytes infected with P. falciparum (0.3% parasitemia, 2.5% hematocrit final concentration) were added. The plates were incubated at 37 C in a humidified incubator in 5% CO2 for 72 h, and 2 ul lysis buffer (20 mM Tris HCl, 10 mM EDTA, 0.16% saponin, 1.6% triton X, 10X SYBR Green I supplied as 10,000X […] by Invitrogen) was added to each well. The plates were mixed for 25 sec with gentle shaking and incubated overnight at room temperature in the dark. The following morning, fluorescence intensity at 485(14) nm excitation and 535(25) nm emission wavelengths was measured on an EnVision (Perkin Elmer) plate reader. Plate reads were normalized relative to the control inhibitor (0.29 uM artemisinin) and vehicle (DMSO) wells present on each plate and then corrected by an algorithm using vehicle-only control plates at the beginning and end of the compound plate stack.
With `CC[C@H](NC(C)C)[C@H](O)c1ccc(O)c2[nH]c(=O)ccc12` the parasite growth remaining, % of DMSO control (lower = more inhibition) was 107%. With `COc1ccc2c(c1)c(CC(=O)OCC(=O)O)c(C)n2C(=O)c1ccc(Cl)cc1` the parasite growth remaining, % of DMSO control (lower = more inhibition) was 104%. `C[C@]12C=CC(=O)C=C1CC[C@@H]1[C@@H]2C(=O)C[C@@]2(C)[C@H]1CC[C@]2(O)C(=O)CO` showed a parasite growth remaining, % of DMSO control (lower = more inhibition) of 95.7% [at 9.64 µM]. Work on `COc1nc(N)nc2c1ncn2[C@@H]1O[C@H](CO)[C@@H](O)[C@@H]1O` yielded a parasite growth remaining, % of DMSO control (lower = more inhibition) of 85.4%. For `N[C@@H](C(=O)N[C@@H]1C(=O)N2C(C(=O)O)=C(Cl)CS[C@H]12)c1ccccc1`, the parasite growth remaining, % of DMSO control (lower = more inhibition) was 96.8%. `CC(N)C12CC3CC(CC(C3)C1)C2` (stereo not given) gave a parasite growth remaining, % of DMSO control (lower = more inhibition) of 12.6%. `Cc1cccc(Nc2ccncc2S(=O)(=O)NC(=O)NC(C)C)c1` gave a parasite growth remaining, % of DMSO control (lower = more inhibition) of 104%. In the case of `Nc1nc(N)nc(-c2cc(Cl)ccc2Cl)n1`, the parasite growth remaining, % of DMSO control (lower = more inhibition) is reported as 88.9%. In the case of `CN1CCN(c2c(F)cc3c(=O)c(C(=O)O)cn4c3c2OCN4C)CC1`, the parasite growth remaining, % of DMSO control (lower = more inhibition) is reported as 95.5%. Compound `NNC(=O)c1ccncc1` has a parasite growth remaining, % of DMSO control (lower = more inhibition) of 8.99%. `Cc1nnc(NS(=O)(=O)c2ccc(N)cc2)s1` gave a parasite growth remaining, % of DMSO control (lower = more inhibition) of 17.6%. `C#CCN[C@@H]1CCc2ccccc21` showed a parasite growth remaining, % of DMSO control (lower = more inhibition) of 129%. `NC(=O)c1cccnc1` showed a parasite growth remaining, % of DMSO control (lower = more inhibition) of 97.3%. Compound `Cc1oc(=O)oc1CN1CCN(c2cc3c(cc2F)c(=O)c(C(=O)O)c2n3C(C)S2)CC1` (stereo not given) has a parasite growth remaining, % of DMSO control (lower = more inhibition) of 12.9%. `O=C(N[C@H](CO)[C@H](O)c1ccc([N+](=O)[O-])cc1)C(Cl)Cl` gave a parasite growth remaining, % of DMSO control (lower = more inhibition) of 100%. `O=C(O)C1CCCN(CCC=C(c2ccccc2)c2ccccc2)C1` (stereo not given) showed a parasite growth remaining, % of DMSO control (lower = more inhibition) of 103%. `CC(C)(C#N)c1cc(Cn2cncn2)cc(C(C)(C)C#N)c1` gave a parasite growth remaining, % of DMSO control (lower = more inhibition) of 91.9%. Compound `COCCCOc1cc(C[C@@H](C[C@H](N)[C@@H](O)C[C@H](C(=O)NCC(C)(C)C(N)=O)C(C)C)C(C)C)ccc1OC` has a parasite growth remaining, % of DMSO control (lower = more inhibition) of 119%. Work on `CCC(=O)O[C@]1(C(=O)SCF)[C@H](C)C[C@H]2[C@@H]3C[C@H](F)C4=CC(=O)C=C[C@]4(C)[C@@]3(F)[C@@H](O)C[C@@]21C` yielded a parasite growth remaining, % of DMSO control (lower = more inhibition) of 86.3%. Compound `COc1ccccc1OCC(O)COC(N)=O` (stereo not given) has a parasite growth remaining, % of DMSO control (lower = more inhibition) of 96.9%. For `CCN[C@H]1C[C@H](C)S(=O)(=O)c2sc(S(N)(=O)=O)cc21`, the parasite growth remaining, % of DMSO control (lower = more inhibition) was 19.2%. In the case of `CC(C)NCC(O)c1ccc(NS(C)(=O)=O)cc1` (stereo not given), the parasite growth remaining, % of DMSO control (lower = more inhibition) is reported as 94.6%. With `COc1cc2ncnc(Nc3cccc(Cl)c3)c2cc1OC` the parasite growth remaining, % of DMSO control (lower = more inhibition) was 27%. For `CN(CCOc1ccc(CC2SC(=O)NC2=O)cc1)c1ccccn1` (stereo not given), the parasite growth remaining, % of DMSO control (lower = more inhibition) was 93.4%. With `CCN(CC)CCn1c(=O)c(Cc2ccc(OC)cc2)nc2ccccc21` the parasite growth remaining, % of DMSO control (lower = more inhibition) was 46.8%. For `Nc1nc(=S)c2[nH]cnc2[nH]1`, the parasite growth remaining, % of DMSO control (lower = more inhibition) was 101%. `CCCCCCNC(=O)n1cc(F)c(=O)[nH]c1=O` gave a parasite growth remaining, % of DMSO control (lower = more inhibition) of 32%. For `COc1cc2nc(N3CCCN(C)CC3)nc(NC3CCN(Cc4ccccc4)CC3)c2cc1OC`, the parasite growth remaining, % of DMSO control (lower = more inhibition) was 6.59%. `COc1ncnc(NS(=O)(=O)c2ccc(N)cc2)c1OC` gave a parasite growth remaining, % of DMSO control (lower = more inhibition) of 105%. `O=P(O)(O)C(O)(Cc1cccnc1)P(=O)(O)O` gave a parasite growth remaining, % of DMSO control (lower = more inhibition) of 99.5%. For `OC(Cn1cncn1)(Cn1cncn1)c1ccc(F)cc1F`, the parasite growth remaining, % of DMSO control (lower = more inhibition) was 101%. Compound `Oc1c(Cl)cc(Cl)c2cccnc12` has a parasite growth remaining, % of DMSO control (lower = more inhibition) of 94.2%. For `CNNCc1ccc(C(=O)NC(C)C)cc1`, the parasite growth remaining, % of DMSO control (lower = more inhibition) was 93.3%. Work on `CC1CC2C3CCC4=CC(=O)C=C[C@]4(C)[C@@]3(F)[C@@H](O)C[C@]2(C)[C@@]1(O)C(=O)CO` (stereo not given in full) yielded a parasite growth remaining, % of DMSO control (lower = more inhibition) of 90.6%. `O=C(O)c1cn(C2CC2)c2cc(N3CCNCC3)c(F)cc2c1=O` gave a parasite growth remaining, % of DMSO control (lower = more inhibition) of 85.5%. In the case of `CCCc1cc(C(N)=S)ccn1`, the parasite growth remaining, % of DMSO control (lower = more inhibition) is reported as 65.8%. In the case of `CCCCOc1ccc(CC(=O)NO)cc1`, the parasite growth remaining, % of DMSO control (lower = more inhibition) is reported as 14.7%. Work on `NC(N)=NC(N)=NCCc1ccccc1` yielded a parasite growth remaining, % of DMSO control (lower = more inhibition) of 38.8%. Compound `CCCOc1ccc(C(=O)OCCN(CC)CC)cc1N` has a parasite growth remaining, % of DMSO control (lower = more inhibition) of 88.7%. In the case of `CC(=O)Oc1ccccc1C(=O)Nc1ncc([N+](=O)[O-])s1`, the parasite growth remaining, % of DMSO control (lower = more inhibition) is reported as 8.2% [at 57.5 µM].
